The list is not random: actives were taken first. Their share in the collection is about 32%.
PostGolgi yeast = growth inhibition of a yeast mutant, post-Golgi transport screen; post-Golgi transport phenotypic cell assay; inhibition, % at 10 µM; hit rate 0.9% among 98,000; AID 739;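 further: yeast cells grown in 1536-well plates; yeast grown about 18 h at 30C before absorbance read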
CYP2C19 activ = cytochrome P450 2C19 (human) activation; P33261; recombinant CYP2C19, luciferin-H EGE luminescence; stronger effect = higher value; 0 = fully inhibited enzyme, 1 = untreated enzyme; activation factor at 5 µM; 96,000 tested, under 10 active;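 active means activation factor of at least 2 at 5 µM in the primary screen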
CYP2C9 inh = human CYP2C9 inhibition; CYP2C9 Supersomes, luciferin-H conversion, luminescence; hit rate 20% among 96,000; inhibition, % at 5 µM; P11712;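 active means blocking of liver enzyme CYP2C9 beyond about 50% at 5 µM, limit read from the data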
Target sequence (P11712 whole entry, looked up): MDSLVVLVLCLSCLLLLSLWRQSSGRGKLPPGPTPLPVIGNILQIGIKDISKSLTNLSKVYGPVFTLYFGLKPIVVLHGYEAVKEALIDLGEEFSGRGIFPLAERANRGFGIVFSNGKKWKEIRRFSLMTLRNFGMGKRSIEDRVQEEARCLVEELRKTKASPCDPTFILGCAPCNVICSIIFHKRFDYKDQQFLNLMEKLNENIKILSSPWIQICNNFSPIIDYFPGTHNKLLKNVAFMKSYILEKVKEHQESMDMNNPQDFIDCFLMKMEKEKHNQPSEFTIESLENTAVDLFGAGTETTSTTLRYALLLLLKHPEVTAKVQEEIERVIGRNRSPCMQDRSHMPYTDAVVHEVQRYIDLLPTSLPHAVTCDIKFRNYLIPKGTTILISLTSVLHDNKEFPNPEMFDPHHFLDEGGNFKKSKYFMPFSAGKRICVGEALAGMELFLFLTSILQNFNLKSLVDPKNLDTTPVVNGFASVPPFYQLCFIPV
PostGolgi ctrl = inhibits growth of the yeast control strain; AID 738; inhibition, % at 10 µM; efflux-deficient yeast background strain, growth absorbance A615, 16 h; hit rate 5% among 98,000
CYP2C9 activ = increases human cytochrome P450 2C9 activity; P11712; recombinant CYP2C9, luciferin-H conversion, luminescence; stronger effect = higher value; factor 1 = untreated enzyme, 0 = blocked; activation factor at 5 µM; hit rate 1.4% among 96,000; AID 1024;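 active means activation factor of 2 or more for CYP2C9 at a 5 µM dose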
CYP2C19 inh = inhibitors of human CYP2C19 | P33261 | CYP2C19 Supersomes, luciferin-H EGE luminescence, 30 min | inhibition, % at 5 µM | hit rate 21% among 96,000 | AID 778;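 active means CYP2C19 inhibition above a set limit at 5 µM in the primary screen, cut at about 50% in these data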
Numbers stand for hits; n = inactive; x = not tested or not shown. Unless noted, no stated cut-off is given here; in the data, active means inhibition above about 30%; inactive means the rest.

SMILES	PostGolgi yeast	CYP2C19 activ	CYP2C9 inh	PostGolgi ctrl	CYP2C9 activ	CYP2C19 inh
O=C(O)c1cc(-c2ccc(O)cc2)nc2ccccc12	n	n	n	n	n	n
CC(=O)C(=Nc1ccc(Cl)cc1Cl)NNc1cccc(Cl)c1	n	n	100	n	n	99
NC(=O)CSc1nnc(COc2ccccc2)n1C1CCCCC1	x	n	56	x	n	80
Cc1ccc(S(=O)(=O)N/N=C/C(C)(C)CO)cc1	n	n	n	n	n	n
COc1ccccc1N1CCN(Cc2ccsc2)CC1	n	n	n	n	n	n
NC(=O)C1(N2CCCCC2)CCN(CC(=O)Nc2ccccc2Sc2ccccc2)CC1	n	n	n	n	n	79
CCSc1nnc(NC(=O)c2ccc3ccccc3n2)s1	n	n	n	32.7	n	n
COc1ccccc1CNc1cc(CSc2ccc(Cl)cc2)nc(C)n1	n	n	94	n	n	91
Brc1ccc2ncnc(NCc3ccccc3)c2c1	n	n	n	n	n	74
ONC(=Nc1ccc(Cl)cc1)c1ccc(Cl)cc1	n	n	55.4	n	n	70.8
N#CCCn1nc(-c2ccccc2)cc1Nc1ccccc1NC(=O)c1cccs1	n	n	96	n	n	97
COc1cc2c(cc1OC)CN(C(=O)COc1ccc(C#N)cc1)CC2	n	n	n	n	n	n
COCCN1CN(S(=O)(=O)c2ccccc2)c2nc3ccccc3nc21	n	n	63	n	n	83
COc1ccc(C(=O)NC(=O)N2CCCCC2)cc1	n	n	n	n	n	n
CN(C)S(=O)(=O)c1ccc(C(=O)N2CCN=C2SCc2cccnc2)cc1	n	n	n	n	n	n
COC(=O)c1cccc(C(=O)Nc2ccc(F)cc2)n1	n	n	n	32	n	n
Cc1cc(C)c2c(N=CN(C)C)c(C(=O)N3CCN(c4ncccn4)CC3)sc2n1	n	n	69	n	n	n
CC(NS(=O)(=O)c1ccccc1)C(=O)NCc1ccco1 (stereo not given)	n	n	n	n	n	n
O=C(O)C1CC(=O)N(Cc2ccc3c(c2)OCO3)C1 (stereo not given)	n	n	n	n	n	n
Cc1ccc(-c2noc(C3CCCN(C(=O)c4ccccc4)C3)n2)o1 (stereo not given)	n	n	n	n	n	n
CC(C)(C)NC(=O)c1cc(F)c(F)cc1Cl	n	n	n	n	n	n
COc1ccc2nc(SCC(=O)Nc3ccc4c(c3)OCCO4)[nH]c2c1	n	n	81	n	n	n
CC(C)(C)c1ccc(C2(C)NC(=O)N(CC(=O)Nc3ccc4c(c3)OCO4)C2=O)cc1 (stereo not given)	n	n	n	n	n	n
CCn1c(=O)n(CC)c2cc(S(=O)(=O)NCCOc3ccccc3)c(C)cc21	n	n	72	n	n	51
COC(=O)Nc1ccc(OCc2ccccc2)cc1	n	n	n	n	n	n
SMILES	PostGolgi yeast	CYP2C19 activ	CYP2C9 inh	PostGolgi ctrl	CYP2C9 activ	CYP2C19 inh
CCOc1ccccc1Nc1nc(N)nc(CSc2nccc(C)n2)n1	n	n	n	n	n	n
Cc1ccc(C(=O)NCCn2cc(SCC(=O)Nc3nnc(C)s3)c3ccccc32)cc1	n	n	80	n	n	60
COC(=O)COc1ccc(S(=O)(=O)NCc2cccnc2)cc1	n	n	n	n	n	n
COc1ccc(NC(=O)Cn2cccc2)c(OC)c1	n	n	n	n	n	n
CCOc1ccc(S(=O)(=O)Nc2cc(OC)ccc2OC)cc1	n	n	55	n	n	100
COc1ccc(NC(=O)CSc2nncs2)cc1OC	n	n	n	n	n	n
CC1=C(C(=O)OC2CCCCC2)C(c2ccco2)n2ncnc2N1 (stereo not given)	n	n	52	n	n	73
CCN1C(=O)CC(Sc2ccccc2N)C1=O (stereo not given)	n	n	n	n	n	54
COC(=O)c1sccc1NC(=O)c1cc(C)on1	n	n	n	n	n	n
COC(=O)c1cccc(NC(=O)CSc2nc(=O)cc(N)n2-c2ccccc2)c1	n	n	n	n	n	n
O=c1cc(-c2ccccc2)nc(SCc2ccccc2)[nH]1	n	n	n	n	n	n
CC(C)Cn1c2ccccc2c2cc(C(=O)O)ccc21	n	n	n	n	n	n
COc1cc(-c2ncc3ccccn23)cc(OC)c1OC	n	n	n	n	n	n
C=CCNc1nc(-c2c(C)nc3sccn23)cs1	n	x	x	n	x	x
CN(C)c1ccc(-c2ccccc2)nn1	n	n	n	n	n	58
CC1(NC(=O)c2cc(S(=O)(=O)N3CCCCC3)ccc2Cl)CCS(=O)(=O)C1 (stereo not given)	n	n	n	n	n	n
Cc1nc(N)sc1-c1csc(NCc2ccccc2)n1	n	n	n	n	n	n
Cc1cc(C)n(-c2ccc(C(=O)NC(C)C)cc2)n1	n	n	n	n	n	n
Cc1ccc(S(=O)(=O)Nc2nc3ccccc3nc2N2CCN(c3ccccc3F)CC2)cc1	n	n	100.0	n	n	n
COc1ccc(C2CC(c3ccc(Cl)cc3)n3nc(N)nc3N2)cc1 (stereo not given)	n	n	n	n	n	n
CC1(C)CC2CC(C)(CN2S(=O)(=O)c2ccc(C(=O)Nc3ccc(Cl)c(S(=O)(=O)N4CCOCC4)c3)cc2)C1 (stereo not given)	n	n	62	n	n	n
Cc1ccc2oc3c(c(=O)c2c1)C(c1cccs1)N(CCCN(C)C)C3=O (stereo not given)	x	n	n	x	n	n
Nc1nc(SCC(=O)Nc2ccccc2Sc2ccccc2)n[nH]1	n	n	51	n	n	99
COc1ccc(C2=Nc3ccccc3OC2)cc1	n	n	57.9	n	n	70.1
CCCCOCCCNC(=O)C1CCCCC1	n	n	n	n	n	n
SMILES	PostGolgi yeast	CYP2C19 activ	CYP2C9 inh	PostGolgi ctrl	CYP2C9 activ	CYP2C19 inh
COc1ccccc1-n1c(C)nc(=O)c(-c2ccccc2)c1C	n	n	n	n	n	78
O=C(NCCNS(=O)(=O)c1cccc(C(F)(F)F)c1)c1cc(OCC(F)(F)F)ccc1OCC(F)(F)F	n	n	n	n	n	79.6
Cc1ccc(NC(=O)CCc2ccc(S(=O)(=O)N3CCOCC3)cc2)c(C)c1	n	n	65.2	n	n	50.7
S=c1[nH]nc(COc2ccccc2)n1C1CCCCC1	n	n	n	n	n	60
Cc1cccc(-n2cnc(C(=O)N/N=C/c3ccccc3)c2)n1	n	n	n	n	n	n
O=C(CCNc1ccc(Cl)c(C(F)(F)F)c1)c1ccco1	n	n	n	n	n	75.5
O=C(CN(c1ccc(Cl)c(C(F)(F)F)c1)S(=O)(=O)c1ccccc1)N/N=C/c1cccc2c1OCCO2	n	n	59.8	n	n	n
COC(=O)c1ccc(CNC(=O)CSc2nnc(COc3ccccc3)n2C)o1	n	n	n	n	n	n
COC(=O)c1cc2cc(NS(=O)(=O)c3ccc(C)cc3)ccc2s1	n	x	x	51.9	x	x
